From PubChem BioAssay (NCI) come the findings set out here.

Values joined by “and” are separate entries in the source; they are usually repeats but may differ in a detail not shown here. Identical values can stand only once. About 83,000 compounds went through this panel and 20% of them were active in at least one assay; those are over-represented in the sample as a whole.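 Single-concentration screen, 48 h exposure, 96-well plates. Endpoint: percent growth. Below 10 = active.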 Unmarked numbers belong to inactive results. Active and inactive are the calls of the source.

Assay in all cases: NCI-60 one-dose screen, 48 h (100 = growth as untreated, 0 = no growth, -100 = all killed)
Conditions in all cases: 10 µM unless noted

The subject of test [1] is NCI-H23 lung.
Test [2] deals with NCI-H226 lung.
The subject of test [3] is NCI-H322M lung.
For test [4], the system named is HOP-62 NSCLC.
For test [5], the system named is NCI-H460 lung.
The test system of test [6] is HOP-92 NSCLC.
Test [7] has as its system NCI-H522 lung.
Test [8] concerns A549/ATCC NSCLC.
Test [9] concerns 786-0 renal.
Test [10] relates to COLO 205 colon.
Test [11] relates to DU-145 prostate.
Test [12] concerns K-562 leukemia.
In test [13] the test system is MALME-3M melanoma.
Test [14] deals with MDA-MB-231 breast.
The test system of test [15] is RXF 393 renal.
Test [16] deals with SF-268 CNS.
For test [17], the system named is SF-295 CNS.
The subject of test [18] is SF-539 CNS.
The subject of test [19] is UACC-257 melanoma.
Test [20] relates to M14 melanoma.

As for `COC(=O)c1nc(-c2ccc(C)cc2)oc1S(=O)(=O)c1ccc(Cl)cc1`, the growth was 91.3% in [1]; 96% in test [2]; 99.6% in [3]; 97.4% in [4]; 109% in test [5]; 95.1% in [6]. Moreover, the growth in test [7] was 59.6%; in test [8], 100%; in [9] it was 86.1%; in [10] it was 70.5%; in test [11] it was 113%; in [12], 9.37% (active). Besides, the growth in test [13] was 31%; in [14], 87%; in [15], 120%; in test [16], 97.1%; in [17], 108%; in [18], 96.6%. Moreover, the results for the growth in [19] and in test [20] were 100% and 79.7%, respectively.
Consider `COCCOc1cc2ncnc(N3CCN(S(=O)(=O)c4ccccc4Cl)CC3)c2cc1OCCOC`, for which the growth in [1] was 85.8%; in test [2] it was 95.5%; in [3] it was 98.3%; in test [4], 90.4%; in [5] it was 103%; in [6] it was 75.6%. The growth was 65.8% in [7]; 86.7% in [8]; 89.2% in [9]; 96.8% in [10]; 91.2% in test [11]; 41.3% in test [12]. Besides, the growth in test [13] was 67.9%; in [14], 74.8%; in test [15], 83.9%; in [16] it was 86.2%; in test [17], 82.7%; in test [18], 88.8%. Further, the figures for the growth in [19] and in test [20] were 83.5% and 71.9%, respectively.
As to `CC1(Cc2ccccc2)CC2=C(C(=O)O1)C(c1ccccc1)NC(=O)N2` (stereo not given), the growth was 100% in [1]; 101% in test [2]; 98.6% in [3]; 97.4% in [4]; 110% in test [5]; 77% in test [6]. Besides, the growth in test [7] is 95.4%; in test [8] it was 112%; in test [9] it was 100%; in test [10], 106%; in test [11] it was 111%; in test [12], 78.4%. Also, the growth in test [13] is 104%; in test [14] it was 103%; in test [15], 108%; in [16], 110%; in test [17], 104%; in test [18], 94.5%. Moreover, the figures for the growth in test [19] and in [20] were 101% and 98%, respectively.
As for `CCOC(=O)c1cnn(-c2ccc(S(N)(=O)=O)cc2)c1N`, the growth in [1] was 95.5%; in test [2], 92%; in test [3], 99.8%; in [4] it was 95.9%; in test [5], 104%; in test [6], 105%. Besides, the growth was 96.2% in [7]; 103% in test [8]; 95.6% in test [9]; 140% in test [10]; 132% in test [11]; 87.7% in test [12]. Also, the growth in test [13] is 104%; in [14] it was 111%; in test [15], 95.9%; in [16], 161%; in [17] it was 110%; in test [18], 101%. The growth in test [19] is 96.1%; in [20] it was 98.9%.
Take `COc1ccc(/C(C)=C(\c2ccc(OCCN3CCOCC3)cc2)c2ccc(OC(=O)C3CCCCC3)cc2)cc1`: the growth is 101% in test [1]; 113% in test [2]; 99.5% in test [3]; 108% in test [4]; 107% in test [5]; 109% in [6]. Besides, the growth in test [7] was 104%; in test [8], 106%; in test [9], 104%; in [10] it was 110%; in test [11] it was 95.7%; in [12], 89.2%. Also, the growth in test [13] is 97.7%; in [14], 111%; in test [15], 121%; in [16], 101%; in test [17], 103%; in test [18] it was 94.7%. The growth is 112% in test [19] and 102% in [20].
As to `COc1ccc(C(CC(=O)c2ccc3c(c2)OCO3)C(=O)O)cc1OC` (stereo not given), the growth in test [1] was 104% and 96.7%; in test [2] it was 110%; in test [3], 107% and 96.1%; in [4], 106% and 104%; in [5], 102% and 112%; in test [6], 108% and 101%. Further, the growth was 88.6% and 78.1% in test [7]; 92.6% and 98% in [8]; 111% and 98.6% in [9]; 122% and 107% in test [10]; 121% and 106% in test [11]; 119% and 90.1% in [12]. Moreover, the growth in test [13] was 114% and 90.3%; in [14], 128% and 113%; in test [15], 115% and 106%; in test [16], 111% and 97.7%; in test [17], 86.9% and 81.9%; in test [18], 126% and 104%. Besides, the growth was 91.5% and 106% in [19]; 115% and 103% in test [20].
